Rows were chosen to be rich in hits. Some 1.3% of all compounds tested hit in one or more screens of this group.
GALR2 ag = activates the human galanin receptor 2; GALR2-expressing cells, agonist activation read-out; 0.48% of 140,000 active; activation, % (concentration not given with the values); O43603; AID 803; in the data active = activation above about 5%, passing the limit was not always enough;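 also: 0% = vehicle buffer wells and 100% = reference agonist at full effect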
Target sequence (O43603 whole entry, looked up): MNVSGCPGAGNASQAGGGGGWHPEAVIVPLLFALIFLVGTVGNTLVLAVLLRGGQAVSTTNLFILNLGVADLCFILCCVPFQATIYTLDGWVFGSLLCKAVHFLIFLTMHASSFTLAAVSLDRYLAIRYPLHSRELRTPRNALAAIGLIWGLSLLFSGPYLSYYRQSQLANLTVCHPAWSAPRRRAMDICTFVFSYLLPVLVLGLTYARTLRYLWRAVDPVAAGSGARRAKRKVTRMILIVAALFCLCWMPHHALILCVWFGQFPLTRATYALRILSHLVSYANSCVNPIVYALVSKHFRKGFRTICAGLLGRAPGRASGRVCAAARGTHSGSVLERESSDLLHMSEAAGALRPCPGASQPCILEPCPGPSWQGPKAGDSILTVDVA
Phagocytosis inh = blocks phagocytosis by macrophages; 0.07% of 110,000 active; J774A.1 macrophage IgG-bead phagocytosis, imaging; inhibition, % at 5 µM; AID 1029;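 active = inhibition above the mean of the plate negative controls plus 5 SD, cut at about 13% in these data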;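 also: phagocytic index as fraction of beads internalized from green versus red external bead signal; plate controls were DMSO negative control for no effect and cytochalasin-D positive control for full effect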
GALR2 antag = blocks the human galanin receptor 2; GALR2-expressing cells, antagonist mode; inhibition, % at 4 µM; 0.39% of 140,000 active; AID 828; in the data active = inhibition above about 27%;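 also: cells stimulated with galanin 1-16 at roughly its EC80; 0% = agonist challenge control and 100% = basal control without agonist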
S1P2 ag = activates the human S1P2 receptor; O95136; S1P2-expressing cell line, agonist reporter read-out; activation, % at 4.5 µM; 0.46% of 97,000 active; AID 729; in the data active = activation above about 16%;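 also: 0% = vehicle low control and 100% = maximal reference agonist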
S1P2 antag = S1P2 (human) receptor antagonism; O95136; cell-based S1P2 antagonist assay, inhibition at 5 uM; inhibition, % at 5 µM; 0.21% of 97,000 active; in the data active = inhibition above about 45%;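 also: CRE beta-lactamase reporter cells expressing human S1P2 stimulated with S1P; 0% = agonist at EC80 alone and 100% = agonist plus reference antagonist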
An asterisk follows results filed as active; [ ] = remark or other dose.

What do the screens show for `CCN(CC)c1ccc2c(C)c(-c3ccc(N)cc3)c(=O)oc2c1`?
GALR2 ag: 4; Phagocytosis inh: -1; GALR2 antag: 15

How did CCOc1cc(CNCCc2ccc(S(N)(=O)=O)cc2)ccc1OCc1ccc(Cl)cc1 do in these assays?
GALR2 ag: 1; GALR2 antag: 9; S1P2 ag: -5; S1P2 antag: 61*

What do the screens show for `CN(C)CCCCNCCCNC(=O)/C=N\O`?
GALR2 ag: -1; Phagocytosis inh: 54*[artifact]; GALR2 antag: -11; S1P2 ag: 0; S1P2 antag: 19

What do the screens show for `CN(C)S(=O)(=O)c1ccc(C(=O)Nc2nnc(SCc3cccc(F)c3)s2)cc1`?
GALR2 ag: 0; Phagocytosis inh: -5; GALR2 antag: 2

How did COc1ccc(CC(=O)Nc2cccc(-c3nnc(-c4ccccc4)o3)c2)cc1OC do in these assays?
GALR2 ag: -1; Phagocytosis inh: 2; GALR2 antag: 12; S1P2 ag: -6; S1P2 antag: 56*

Results for Cc1ccc(-c2nn3c(C)nnc3s2)cc1NC(=O)c1ccc(-c2ccc(Cl)cc2Cl)o1 ?
GALR2 ag: 6.8*; Phagocytosis inh: -1; GALR2 antag: -3

Results for CN(C)S(=O)(=O)c1ccc(Cl)c(NC(=O)COC(=O)C2CSC3(C)CCC(=O)N23)c1 (stereo not given) ?
GALR2 ag: 0; Phagocytosis inh: -3; GALR2 antag: 11

Results for CCOC(=O)c1cc(CC)sc1NC(=O)c1ccc(N2C(=O)CCC2=O)cc1 ?
GALR2 ag: -3; Phagocytosis inh: 2; GALR2 antag: 5; S1P2 ag: -4; S1P2 antag: -17

Results for Cc1ccc(S(=O)(=O)C(C#N)c2nc3ccccc3nc2N2CC(C)OC(C)C2)cc1C (stereo not given) ?
GALR2 ag: -1; Phagocytosis inh: 0; GALR2 antag: 0; S1P2 ag: -7; S1P2 antag: 1

Results for CCCNC(=O)c1c(N)n(-c2ccc3c(c2)OCO3)c2nc3ccccc3nc12 ?
GALR2 ag: 0; Phagocytosis inh: -1; GALR2 antag: -2; S1P2 ag: 0; S1P2 antag: 14

How did CC1(C)c2ccccc2N2CCC(=O)NC21/C=C/c1ccco1 (stereo not given) do in these assays?
GALR2 ag: 6.1*; Phagocytosis inh: -3; GALR2 antag: -5; S1P2 ag: -4; S1P2 antag: 0

Results for CCOC(=O)N1CCN(C(=O)c2ccc(NC(C)=O)cc2)CC1 ?
GALR2 ag: -1; GALR2 antag: 9; S1P2 ag: -11; S1P2 antag: 11

Results for O=C(c1cccn(Cc2ccc(Cl)c(Cl)c2)c1=O)N1CCOCC1 ?
GALR2 ag: -4; GALR2 antag: 13; S1P2 ag: -6; S1P2 antag: 6

Results for CCOC(=O)C1=C(C)Nc2sc(C(=O)c3ccc(F)cc3)c(N)c2C1c1ccc(C(=O)OC)cc1 (stereo not given) ?
GALR2 ag: -1; Phagocytosis inh: -4; GALR2 antag: -9

How did COc1ccc(CCNC(=O)CCC(=O)Nc2nnc(C(C)C)s2)cc1OC do in these assays?
GALR2 ag: -1; GALR2 antag: -3

Results for CCOC(=O)c1cccc2c(=O)c(C(=O)c3ccc(Cl)cc3)c(C(=O)OC)[nH]c12 ?
GALR2 ag: -1; Phagocytosis inh: -4; GALR2 antag: 4

How did CC(C)CCNc1nc(-c2ccco2)c2c(c1C#N)CCCC2 do in these assays?
GALR2 ag: 10; Phagocytosis inh: 0; GALR2 antag: 0; S1P2 ag: 37*; S1P2 antag: -50

How did CCc1ccc2[nH]c3nc(SCC(=O)NNC(=O)c4ccc(C(C)(C)C)cc4)nnc3c2c1 do in these assays?
GALR2 ag: -4; Phagocytosis inh: 0; GALR2 antag: 0; S1P2 ag: 17*; S1P2 antag: -1

Results for OCCn1c(CSc2nnc(-c3ccco3)n2-c2ccccc2)nc2ccc(Cl)cc21 ?
GALR2 ag: 0; Phagocytosis inh: -2; GALR2 antag: -21; S1P2 ag: 34*; S1P2 antag: -23

What do the screens show for `O=C(NCCN1CCN(c2ccccc2F)CC1)C1CC(=O)N(C2CCCC2)C1` (stereo not given)?
GALR2 ag: -1; GALR2 antag: -13; S1P2 ag: 21*; S1P2 antag: 11

Results for COc1ccc(/C=N/NC(=O)CNc2n[nH]c(=O)[nH]c2=O)cc1OC ?
GALR2 ag: 0; Phagocytosis inh: 97*[artifact]; GALR2 antag: 0

Results for CN(C)c1ccc(-c2nn3c(-c4ccc(Cl)cc4Cl)nnc3s2)cc1 ?
GALR2 ag: 6.0*; Phagocytosis inh: -5; GALR2 antag: -1

What do the screens show for `CCOC(=O)c1sc2c(c1C)C(c1cccs1)C1=C(CCCC1=O)N2` (stereo not given)?
GALR2 ag: 9.2*; Phagocytosis inh: 1; GALR2 antag: -8; S1P2 ag: 31*; S1P2 antag: -46

How did COc1ccc(N=c2oc3cc(O)ccc3cc2C(=O)NCC2CCCO2)cc1 (stereo not given) do in these assays?
GALR2 ag: 16*; Phagocytosis inh: -1; GALR2 antag: -26; S1P2 ag: 18*; S1P2 antag: -43

What do the screens show for `CCN(C(=O)c1ccnn1C)c1ccccc1`?
GALR2 ag: -1; Phagocytosis inh: -2; GALR2 antag: 1

What do the screens show for `CN(C)c1ccc(/C=C2\SC(=O)N(CC(O)Cn3c4ccccc4c4ccccc43)C2=O)cc1` (stereo not given)?
GALR2 ag: -1; Phagocytosis inh: -9; GALR2 antag: -5

Results for CCCCn1c(SCC(=O)N2CCC(C)CC2)nc2cc(S(N)(=O)=O)ccc21 ?
GALR2 ag: 1; Phagocytosis inh: 0; GALR2 antag: -3; S1P2 ag: -5; S1P2 antag: 17

Results for Nc1c(C(=O)NCc2ccc(F)cc2)c2nc3ccccc3nc2n1CCCN1CCOCC1 ?
GALR2 ag: 41*; Phagocytosis inh: 0; GALR2 antag: -43; S1P2 ag: 45*; S1P2 antag: -70

What do the screens show for `COc1cccc(C2CC(=O)Nc3cc(OC)c(OC)c(OC)c32)c1OC` (stereo not given)?
GALR2 ag: -2; Phagocytosis inh: 44*[artifact]; GALR2 antag: -15; S1P2 ag: -7; S1P2 antag: 3

Results for Oc1cccc(C(=S)N2CCN(Cc3ccccc3)CC2)c1 ?
GALR2 ag: -1; Phagocytosis inh: -1; GALR2 antag: 0; S1P2 ag: 56*; S1P2 antag: 12

Results for CCN(CC)c1ccc(/C=N/NC(=O)Nc2nonc2N)cc1 ?
GALR2 ag: -1; Phagocytosis inh: -2; GALR2 antag: -26

Results for CCCCCCCCCn1c2c(c(=N)c3c1CCC3)CCC2 ?
GALR2 ag: -1; GALR2 antag: 22; S1P2 ag: -4; S1P2 antag: 79*

How did CC(=O)NCCn1c(SCc2ccccc2F)nc2ccccc2c1=O do in these assays?
GALR2 ag: 0; Phagocytosis inh: 2; GALR2 antag: 5; S1P2 ag: -7; S1P2 antag: -2

How did CCCCCCC1NC(C(=O)O)CS1 (stereo not given) do in these assays?
GALR2 ag: 1; Phagocytosis inh: 0; GALR2 antag: 0; S1P2 ag: -4; S1P2 antag: 2

How did Cc1ccc(-c2cc(C(F)(F)F)c(C#N)c(SCCC#N)n2)o1 do in these assays?
GALR2 ag: 7; Phagocytosis inh: -4; GALR2 antag: -7; S1P2 ag: 17*; S1P2 antag: -27

How did COc1ccc(CCNC(=O)Cn2cc(C(F)(F)F)cc(Cl)c2=O)cc1OC do in these assays?
GALR2 ag: -1; Phagocytosis inh: -5; GALR2 antag: -2
